According to the supplement of paper PMC10498489:
About 330 (14%) of roughly 2,300 compounds showed activity. The list is a sample of the results. Unmarked numbers belong to inactive results.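 How the source made its calls: active = median modified Z-score above 1.96; inactive = 1.96 or below.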

System: HepG2 Srxn1-GFP reporter cells (+30 nM CDDO-Me)
Assay: Srxn1-GFP intensity median modified Z-score relative to plate median; higher = stronger NRF2 / oxidative stress reporter activation, active = hit call of the paper
Conditions: 10 µM; exposure time: 24h
Summary of the method: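 HepG2 Srxn1-GFP BAC reporter cells were seeded at 20,000 per well in 96-well plates and co-exposed for 24 h to compound at 10 μM and an NRF2 activator at 30 nM, with DMSO at ≤0.1%, in three replicate plates. Cells were fixed with formaldehyde, stained with Hoechst and imaged by confocal microscopy, and cytoplasmic GFP was measured per cell, with images holding under 100 cells discarded. The reported value is the median over replicates of each plate's modified Z-score of GFP intensity. For this score, scaling used 1.4826 × median absolute deviation.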

In order of falling “Srxn1-GFP intensity median modified Z-score” value:
1. O=c1c2c3c(sc2nc(SCc2ccc(Cl)c(Cl)c2)n1-c1ccccc1)CCCC3  1.55
2. COCCn1nc(C(=O)NC(C)c2cccc(Cl)c2)ccc1=O (stereo not given)  1.38
3. COc1cc(C)c(C(=O)Oc2cc(C)c(C(=O)O)c(O)c2C)c(OC)c1C [euspeclibcmpd1550]  1.38
4. Oc1ccc2c(c1)OCC1(O)Cc3cc(O)c(O)cc3C21 (stereo not given) [euspeclibcmpd1416]  1.37
5. O=C(NCCC(=O)N1CCN(Cc2ccc3c(c2)OCO3)CC1)c1ccc(Cl)cc1  1.31
6. CN(C)CCCN1c2ccccc2Sc2ccc(Cl)cc21 [euspeclibcmpd59]  0.609
7. O=c1cc(-c2ccccc2)oc2ccc(O)cc12 [euspeclibcmpd1505]  0.447
8. O=C(Nc1nc(-c2ccc(F)c(F)c2)cs1)c1cc(F)c(F)cc1[N+](=O)[O-]  0.285
9. OCc1cc(O)c2c(O)c3c(O[C@@H]4O[C@H](CO)[C@@H](O)[C@H](O)[C@H]4O)cccc3c(O[C@@H]3O[C@H](CO)[C@@H](O)[C@H](O)[C@H]3O)c2c1 [euspeclibcmpd932]  0.277
10. Cc1cc(C(C)(C)C)c(O)c(C)c1CC1=NCCN1 [euspeclibcmpd222]  0.261
11. CC[C@@H]1OC(=O)C[C@@H](O)[C@H](C)[C@@H](O[C@@H]2O[C@H](C)[C@@H](O)[C@H](N(C)C)[C@H]2O)[C@@H](CCN2C[C@H](C)C[C@H](C)C2)CC(C)C(=O)/C=C/C(C)=C\C1CO[C@@H]1O[C@H](C)[C@@H](O)[C@@H](OC)[C@H]1OC (stereo not given in full) [euspeclibcmpd704]  0.22
12. CC(C)(CO)C(=O)C(O)NCCC(=O)O (stereo not given) [euspeclibcmpd2436]  0.216
13. Cc1cc(=O)oc2cc(O)ccc12 [euspeclibcmpd929]  0.128
14. CCCCc1c(O)n(-c2ccccc2)n(-c2ccccc2)c1=O [euspeclibcmpd235]  0.115
15. CC(C)(Sc1cc(C(C)(C)C)c(O)c(C(C)(C)C)c1)Sc1cc(C(C)(C)C)c(O)c(C(C)(C)C)c1 [euspeclibcmpd377]  -0.0593
16. O=c1c(Cc2c(O)oc3ccccc3c2=O)c(O)oc2ccccc12 [euspeclibcmpd328]  -0.0638
17. Cn1c(=O)c2c(ncn2CC2OCCO2)n(C)c1=O [euspeclibcmpd483]  -0.13
18. CC1(C)SC2C(NC(=O)C(N)c3ccccc3)C(=O)N2C1C(=O)O (stereo not given) [euspeclibcmpd2081]  -0.172
19. O=c1c(CC[S+]([O-])c2ccccc2)c(O)n(-c2ccccc2)n1-c1ccccc1 (stereo not given) [euspeclibcmpd282]  -0.197
20. CC1C(=O)CCC2[C@]3(C)CC[C@@]4(C)C5CC(C)(C)CC[C@]5(C)CC[C@]4(C)C3CC[C@]12C (stereo not given in full) [euspeclibcmpd1606]  -0.261
21. O=c1cc(-c2ccccc2)oc2cc(O)ccc12 [euspeclibcmpd1489]  -0.269
22. CC(CS)C(=O)N1CCCC1C(=O)O (stereo not given) [euspeclibcmpd337]  -0.273
23. CCC[C@@H]1CC(C(=O)N[C@@H]([C@@H]2O[C@H](SC)[C@H](O)[C@@H](O)[C@H]2O)[C@H](C)Cl)N(C)C1 (stereo not given in full) [euspeclibcmpd68]  -0.322
24. C[C@]12CCC3c4ccc(O)cc4CCC3C1CCC2=O (stereo not given in full) [euspeclibcmpd118]  -0.384
25. CCOC(=O)c1c(C)cc(O)c(C=O)c1O [euspeclibcmpd1571]  -0.398
26. NC(C(=O)C(O)C(O)CO)C(O)O (stereo not given) [euspeclibcmpd1661]  -0.409
27. O=c1ccc2ccc(O)cc2o1 [euspeclibcmpd1541]  -0.459
28. CCC(C(=O)O)c1ccccc1 (stereo not given) [euspeclibcmpd2274]  -0.651
29. CC1C(=NO)C[C@@H]2C[C@H]1C2(C)C (stereo not given in full) [euspeclibcmpd1398]  -0.67

In the case of `O=c1oc2cc(O)ccc2s1` [euspeclibcmpd1146], the “Srxn1-GFP intensity median modified Z-score” value is reported as 5.96 (active).
In the case of `O=c1cc(-c2ccccc2)oc2c(O)c(O)ccc12` [euspeclibcmpd2237], the “Srxn1-GFP intensity median modified Z-score” value is reported as 4.14 (active).
With `CCCCc1c(O)n(-c2ccc(O)cc2)n(-c2ccccc2)c1=O` [euspeclibcmpd223] the “Srxn1-GFP intensity median modified Z-score” value was 13.1 (active).
With `Cc1cc(C(C)(C)C)c(O)c(C(C)(C)C)c1` [euspeclibcmpd1001] the “Srxn1-GFP intensity median modified Z-score” value was 14.5 (active).
`C=C(C)c1cc(O)c(C)cc1O` [euspeclibcmpd1354] was tested, and the “Srxn1-GFP intensity median modified Z-score” value was 6.7 (active).
For `COC(=O)c1c(C)cc(OC(=O)c2c(C)cc(O)c(C=O)c2O)c(C)c1O` [euspeclibcmpd1556], the “Srxn1-GFP intensity median modified Z-score” value was 12.5 (active).
